Columns and labels:
Format in all cases: functional
[1] = molecular target: Solute carrier family 2, facilitated glucose transporter member 1 (Homo sapiens) (UniProt P11166); test: ST_JUDE_LEISH: Cytotoxicity at 2uM final concentration against transgenic Leishmania Mexicana promastigotes LmGLUT1 that are glucose transport deficient and complemented with the human glucose transporter GLUT1. Activity is measured by DNA content using SYBR green in vitro
[2] = molecular target: Hexose transporter 1 (Plasmodium falciparum) (UniProt O97467); test: ST_JUDE_LEISH: Cytotoxicity at 2uM final concentration against transgenic Leishmania Mexicana promastigotes LmPfHT that are glucose transport deficient and complemented with the Plasmodium falciparum hexose transporter. Activity is measured by DNA content using SYBR green in vitro
[3] = molecular target: Glucose transporter (Leishmania mexicana) (UniProt O61059); test: ST_JUDE_LEISH: Cytotoxicity at 2uM final concentration against transgenic Leishmania Mexicana promastigotes LmGT2 that are glucose transport deficient and complemented with the L. Mexicana glucose transporter 2. Activity is measured by DNA content using SYBR green in vitro

Solute carrier family 2, facilitated glucose transporter member 1 (Homo sapiens), sequence (P11166 whole entry): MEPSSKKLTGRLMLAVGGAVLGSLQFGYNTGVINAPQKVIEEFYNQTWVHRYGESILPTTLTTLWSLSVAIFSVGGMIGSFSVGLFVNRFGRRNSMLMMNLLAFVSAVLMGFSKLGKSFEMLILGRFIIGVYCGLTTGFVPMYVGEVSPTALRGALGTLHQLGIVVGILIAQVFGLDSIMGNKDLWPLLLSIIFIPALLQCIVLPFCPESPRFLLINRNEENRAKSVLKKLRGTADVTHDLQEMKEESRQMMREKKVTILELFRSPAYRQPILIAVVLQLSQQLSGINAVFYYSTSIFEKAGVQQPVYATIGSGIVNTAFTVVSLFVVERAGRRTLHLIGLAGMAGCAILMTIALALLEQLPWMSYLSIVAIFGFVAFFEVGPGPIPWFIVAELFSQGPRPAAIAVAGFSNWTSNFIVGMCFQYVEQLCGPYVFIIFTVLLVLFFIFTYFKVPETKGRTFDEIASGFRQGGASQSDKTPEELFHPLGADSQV

Row | Compound | inhibition [1] | inhibition [2] | inhibition [3]
1 | Cn1c(NC(=O)CCCCCNC(=O)c2ccc(O)c(-c3ccc(Cl)c(Cl)c3)c2)nc2ccccc21 | 1.81% | 1.73% | 2%
2 | Cc1cccc2nc(-c3ccc(-c4ccc(CNCC(C)C)cc4)cc3)[nH]c12 | 15.3% | 13.6% | 8.18%
3 | CC1CCN(CC[C@H]2CCCN2S(=O)(=O)c2cccc(NC(=O)c3ccc(-c4ccccc4)cc3)c2)CC1 | 3.61% | 1.72% | -0.42%
4 | CN1CCN(CCCN(Cc2ccc(-c3ccc(CNCCc4ccccc4)cc3)cc2)C(=O)c2cccs2)CC1 | 2.36% | 1.19% | 3.32%
5 | O=[N+]([O-])c1ccc(N/C(=N\c2ccccc2Br)NC2CCCc3ccccc32)c(O)c1 (stereo unspecified) | 0.73% | -1.02% | -1.9%
6 | O=C(Nc1ccc(OC2CCN(Cc3ccccc3)C2)c(Cl)c1)c1ccco1 (stereo unspecified) | 5.7% | 6.46% | 4.97%
7 | COc1cc(C2NCC3(CCOCC3)c3cc4c(cc32)OCCO4)cc(OC)c1OC (stereo unspecified) | 10.2% | 6.69% | 7.63%
8 | N=c1n(CCN2CCCC2)c2ccccc2n1CC(O)c1ccc(Cl)c(Cl)c1 (stereo unspecified) | 1.98% | 1.57% | 9.08%
9 | COc1ccc(NC(=O)CCNc2cc(C)nc(NCCc3ccc(F)cc3)n2)cc1 | -0.52% | 0.39% | -0.01%
10 | O=C(n1c(-c2cc3ccccc3n2C(=O)C(F)(F)F)cc2ccccc21)C(F)(F)F | 4.6% | 1.94% | -0.64%
11 | COc1ccccc1CN1CCC(NC(=O)c2ccc(-c3ccc(N(C)C)cc3)s2)CC1 | 9.96% | 12.6% | 8.12%
12 | N=C(N)NC(=O)Nc1cc(Br)c(Br)c(Br)c1 | 3.42% | 3.17% | 1.74%
13 | CC(=O)Nc1ccc2[nH]cc(C3CCN(CC4CCC(NC(=O)/C=C/c5ccc(Cl)c(Cl)c5)CC4)CC3)c2n1 (stereo unspecified) | -0.73% | 0.9% | -2.32%
14 | O=C(Nc1ccc(OC2CCN(Cc3ccc(F)cc3)CC2)c(Cl)c1)c1ccsc1 | -1.74% | 2.64% | 1.51%
15 | CC(=O)Nc1ccc(CN(Cc2ccc(F)cc2)Cc2cccc(Oc3ccccc3)c2)cc1 | 3.19% | 1.73% | 0.56%
16 | CCCCN(CCCC)C(=N)c1cccc2c1CCCC2 | 2.36% | 3.35% | 2.45%
17 | CCOc1cc(CC)ccc1C1CCN(CCCCNC(=O)c2ccc(NC(=O)c3ccc(Cl)cc3)cc2)CC1 | 4.23% | 2.23% | 4.97%
18 | O=C(Nc1ccc(CN2CCOCC2)cc1)c1ccc(-c2ccc(Br)cc2)o1 | 2.45% | 0.46% | -2.23%
19 | Cc1cccc2nc(-c3cccc(-c4cccc(CNCCN5CCNCC5)c4)c3)[nH]c12 | 0.34% | -3.8% | 0.48%
20 | CS(=O)(=O)Nc1cccc(-c2cnc3[nH]cc(-c4ccc(C(=O)O)c(F)c4)c3c2)c1 | -2.02% | -1.06% | 1.09%
21 | O=C(Nc1ccccc1)Nc1cccc(-c2cc(CNCCc3ccccc3)sc2-c2ccncc2)c1 | -0.01% | -0.54% | 4.67%
22 | O=C(CCCCCNC(=O)c1ccc(O)c(-c2ccc(Cl)c(Cl)c2)c1)NCCc1ccc(Cl)c(Cl)c1 | -0.22% | 0.09% | 0.33%
23 | CCCN(c1ccc(C(F)(F)F)cc1[N+](=O)[O-])S(=O)(=O)C(c1ccccc1)c1ccc(C(F)(F)F)cc1[N+](=O)[O-] (stereo unspecified) | -0.48% | 6.88% | -1.01%
24 | O=C(NC1CCCCC1)N(Cc1cccc(-c2ccc(CNCCc3ccccc3)cc2)c1)C1CCN(Cc2ccccc2)CC1 | 6.68% | 6.86% | 4.45%

Row | Compound | inhibition [1] | inhibition [2] | inhibition [3]
25 | CC1CC(C)CN(S(=O)(=O)c2cc(C(=O)Nc3cccc([N+](=O)[O-])c3)ccc2Br)C1 (stereo unspecified) | 7.03% | 7.57% | 5.14%
26 | Cc1ccccc1C1CCN(c2ncc(C(=O)Nc3ccccc3)cc2Cl)CC1 | 0.8% | 0.4% | -6.29%
27 | O=C(Cc1cccnc1)N(Cc1ccc(-c2ccc(CNCc3cccnc3)cn2)cc1)C1CCN(Cc2ccccc2)CC1 | -1.34% | -0.95% | -1.68%
28 | Cc1cc(NC(=O)c2ccco2)ccc1OC1CCN(Cc2ccc(C#N)cc2)CC1 | 1.63% | 1.09% | 1.11%
29 | N=C1SC(=Cc2cn[nH]c2-c2ccc(F)cc2)C(=O)N1c1nccs1 | 0.88% | 2.1% | 1.17%
30 | O=S1(=O)C=C(c2ccccc2)CC1 | 1.23% | 1.28% | 1.41%
31 | Cc1cc(N)nc2ccc(-c3ccc(CN)cc3)cc12 | 9.09% | 6.77% | 4.15%
32 | CC(C)C[C@H](NC(=O)[C@H](Cc1ccccc1)N(C[C@H](Cc1ccccc1)NC(=O)OC(C)(C)C)C(=O)C(F)(F)F)C(=O)NC1CCN(Cc2ccccc2)CC1 | 5.24% | 5.7% | 4.2%
33 | COc1ccc(-c2cc(-c3ccc(S(C)(=O)=O)cc3)cnc2N)cn1 | 1.1% | 0.74% | 3.66%
34 | O=C(NCCCCNCC(Cc1cccc(O)c1)c1ccccc1)c1ccc(NC(=O)c2ccc(Cl)cc2)cc1 (stereo unspecified) | -0.19% | -3.38% | -1.18%
35 | CCOc1ccc(-c2n[nH]c(C(F)(F)F)c2-c2ccccc2OC)c(O)c1 | 2.44% | 1.89% | 1.29%
36 | CC(C)CCN1CCCN(Cc2ccc(C(=O)Nc3ccc(Cl)cc3)cc2)CC1 | 11.1% | 11.3% | 11.6%
37 | Cc1[nH]c2c(NCc3ccc(F)cc3)nccc2c1C | 4.48% | 4.33% | 2.57%
38 | CCCCCCCCc1c(C)nc(C)c(Br)c1O | 0.75% | -0.72% | -0.12%
39 | COc1ccc(-c2ccc(NC(=O)c3cccc(C#N)c3)cc2)cc1CN1CCCN(C)CC1 | 4.08% | 2.42% | -0.48%
40 | CC(Nc1nncc(-c2cccc(F)c2)n1)c1ccc(F)cc1 (stereo unspecified) | 11.7% | 9.2% | 10.7%
41 | FC(F)(F)c1ccc2[nH]c(-c3ccc(-c4cccc(CNCc5cnn(-c6ccccc6)n5)c4)s3)nc2c1 | 2.87% | 3.4% | 2.46%
42 | O=C(O)CCCN1CCCC(=C(c2ccccc2)c2ccccc2)C1 | 3.04% | 3.64% | 4.81%
43 | Cc1cccc(-c2nc(Nc3ccncc3)c3cc(N(C)C)ccc3n2)n1 | 0.37% | -1.05% | -3.66%
44 | FC(F)(F)c1ccc2[nH]c(-c3cccc(-c4ccc(CNCc5ccccc5)cc4)c3)nc2c1 | -0.08% | -1.13% | -0.47%
45 | CSc1cccc(NC(=O)Nc2ccc(I)c(OCCN(C)C)c2)c1 | 4.88% | 4.31% | 3.56%
46 | O=C(Nc1ccsc1)Nc1cccc(-c2ccc(-c3nc4cc(C(F)(F)F)ccc4[nH]3)cc2)c1 | 6.66% | 6.27% | 7.95%
47 | NC1CCCN(Cc2cccc(-c3ccc(-c4nc5cc(C(F)(F)F)ccc5[nH]4)cc3)c2)C1 (stereo unspecified) | 2.3% | 0.39% | 2.55%
48 | CCCCNc1nc(NCCCC)c2c(C)c(Cc3ccccc3)c(NCCCC)nc2n1 | 39.8% | 43.6% | 12.3%

Row | Compound | inhibition [1] | inhibition [2] | inhibition [3]
49 | O=C(CCCCCNC(=O)c1ccc(O)c(-c2ccc(Cl)c(Cl)c2)c1)NCCN1CCOCC1 | 4.35% | 3.57% | 2.65%
50 | COc1ccc(-c2nc3c(NCc4ccccc4)nccc3[nH]2)c(OC)c1 | 4.06% | 4.06% | 2.67%
51 | O=C(Nc1ccc(N2CCNCC2)cc1)c1ccn2ncc(-c3cccc(Cl)c3)c2n1 | 84.8% | 83.9% | 54.3%
52 | CC1(C)N=C(N)N=C(N)N1c1cc(Cl)c(Cl)c(Cl)c1 | 1.4% | 0.23% | 2.36%
53 | COc1cc(N)cc2sc(N)nc12 | -1.04% | 0.54% | 0.08%
54 | N#Cc1ccc(N2CCN(Cc3cccc(-c4cccc(-c5nc6cc(F)ccc6[nH]5)c4)c3)CC2)nc1 | 3.5% | 5.99% | 3.65%
55 | O=[N+]([O-])c1cc2c(cc1C=NNc1nc(=Nc3ccccc3)[nH]c(=Nc3ccccc3)[nH]1)OCO2 | 1.53% | 1.47% | -2.69%
56 | O=C(c1cc(-c2ccccc2O)on1)N1CCN(C(c2ccccc2)c2ccccc2)CC1 | -0.36% | -0.36% | 0.34%
57 | O=S(=O)(c1cccc(F)c1)c1ccc(Nc2ncnc3cc(Br)sc23)cc1Cl | 3.23% | 2.8% | -1.17%
58 | O=C(/C=C/c1ccc(Cl)c(Cl)c1)N1CCC(CN2CCC(Cc3cc4ccccc4[nH]3)CC2)CC1 | 0.17% | 2.49% | 0.81%
59 | O=C(CSc1nccn1C1CCCCC1)Nc1cc(C(F)(F)F)ccc1Cl | 8.56% | 9.47% | 7.3%
60 | OCCCCCCNc1nc(NCc2ccccc2-c2ccc(C(F)(F)F)cc2)nc(N2CCNCC2)n1 | 1.31% | -1.2% | 0.81%
61 | CCCCCCNC(=N)c1ccc2[nH]c(-c3ccc(O)cc3)nc2c1 | 3.58% | 4.17% | 3.78%
62 | Cc1cccc2nc(-c3ccc(-c4cccc(NC(=O)c5cnn6cccnc56)c4)cc3)[nH]c12 | 15.4% | 11.7% | 8.93%
63 | O=C(/C=C/c1ccc(Cl)c(Cl)c1)NCCCCCN1CCC(NC(=O)Nc2ccc(Cl)c(Cl)c2)CC1 | 1.02% | -0.03% | 0.09%
64 | COc1cc(C(F)(F)F)cc2[nH]c(CNCCCNc3nc4ccccc4[nH]3)cc12 | 4.4% | 6.5% | 5.01%
65 | CCn1c(C)c(C)c2cc(C(=O)Nc3ccon3)ccc21 | 1.66% | 1.02% | 0.74%
66 | CC(C)(C)c1ccc(CNC(=O)c2cc(CNC3CCC(N)CC3)ccc2O)cc1 (stereo unspecified) | 0.08% | -1.35% | 0.99%
67 | CN(C)C(=O)CN1CCN(c2ncnc(N3CCc4c([nH]c5ccccc45)[C@@H]3c3ccc4c(c3)CCO4)n2)CC1 | 4.28% | 1.61% | -0.47%
68 | O=C(/C=C/c1ccc(Cl)c(Cl)c1)NCCCCCN1CCCC(CNC(=O)Nc2ccc(Oc3ccccc3)cc2)C1 (stereo unspecified) | -0.78% | 0.69% | 0.61%
69 | Cc1cc(NC(=O)c2ccsc2)ccc1OC1CCN(Cc2ccc(F)cc2)CC1 | -0.33% | 2.48% | 1.6%
70 | COC(=O)c1ccc(CC(C)NCC(O)c2ccc(C(O)CNC(C)Cc3ccc(C(=O)OC)cc3)cc2)cc1 (stereo unspecified) | -0.44% | 1.69% | 0.96%
71 | C(=N\Nc1nccc2sc(-c3cccnc3)cc12)/c1cccnc1 | 2.11% | 1.38% | 1.05%
72 | O=C(/C=C/c1ccc(Cl)c(Cl)c1)NCCCCCN1CCC(CCCNC(=O)Nc2ccc(C(F)(F)F)cc2)CC1 | -1.43% | -2.93% | -1.92%
